Laboratory results published in the supplement of paper PMC6555819.

How the values were obtained:
Assay in all cases: PBM binding z-score (relative to random genomic background probes); higher = stronger binding; sequences stand for … in GC…GCGATTGACAGCGTAGAATGAAGG
[1] = test system: FXR:RXRa (NR concentration 270 nM, RXRa partner concentration 90 nM)
Procedure, shortened: (§1)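 For binding z-scores, the reference was random background probes on custom Agilent 4×180K protein-binding microarrays. These arrays were incubated 1 h with ligand-free nuclear receptor dimers in PBS pH 7.4, 2% milk, 0.02% Triton X-100, 1 mM DTT, 0.2 mg/mL BSA and 0.4 mg/ml salmon testes DNA. Fluorescence was scanned after antibody detection of each partner (one per run) and regression-normalized.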

[2] = test system: LXRa:RXRa (NR concentration 270 nM, RXRa partner concentration 90 nM)
Procedure, shortened: as §1

[3] = test system: LXRa homodimer (NR concentration 270 nM)
Procedure, shortened: as §1

[4] = test system: LXRb homodimer (NR concentration 270 nM)
Procedure, shortened: as §1

[5] = test system: PPARa:RXRa (NR concentration 270 nM, RXRa partner concentration 90 nM)
Procedure, shortened: as §1

[6] = test system: PPARg:RXRa (NR concentration 180 nM, RXRa partner concentration 90 nM)
Procedure, shortened: as §1

[7] = test system: PPARg:RXRa 270nM:90nM, anti-RXR (NR concentration 270 nM, RXRa partner concentration 90 nM)
Procedure, shortened: as §1

[8] = test system: PPARg:RXRa 30nM:10nM, anti-RXR (NR concentration 30 nM, RXRa partner concentration 10 nM)
Procedure, shortened: as §1

[9] = test system: PPARg:RXRa 90nM:30nM, anti-RXR (NR concentration 90 nM, RXRa partner concentration 30 nM)
Procedure, shortened: as §1

[10] = test system: PPARg:RXRa DBDmut IVT, anti-RXR (DBD mutation: RXRa K156A/R161A, NR concentration 270 nM, RXRa partner concentration 90 nM)
Procedure, shortened: as §1

[11] = test system: PPARg:RXRa IVT, anti-PPARg (NR concentration 270 nM, RXRa partner concentration 90 nM)
Procedure, shortened: as §1

[12] = test system: PPARg DBDmut:RXRa IVT, anti-PPARg (DBD mutation: PPARg1 K132A/R137A, NR concentration 270 nM, RXRa partner concentration 90 nM)
Procedure, shortened: as §1

[13] = test system: PPARg DBDmut IVT, anti-PPARg (DBD mutation: PPARg1 K132A/R137A, NR concentration 270 nM)
Procedure, shortened: as §1

[14] = test system: PPARg homodimer (NR concentration 180 nM)
Procedure, shortened: as §1

[15] = test system: PXR:RXRa (NR concentration 270 nM, RXRa partner concentration 90 nM)
Procedure, shortened: as §1

[16] = test system: PXR homodimer (NR concentration 270 nM)
Procedure, shortened: as §1

[17] = test system: RARa:RXR (NR concentration 270 nM, RXRa partner concentration 90 nM)
Procedure, shortened: as §1

[18] = test system: RARa homodimer (NR concentration 270 nM)
Procedure, shortened: as §1

[19] = test system: RARb:RXRa (NR concentration 270 nM, RXRa partner concentration 90 nM)
Procedure, shortened: as §1

[20] = test system: LXRb:RXRa (NR concentration 270 nM, RXRa partner concentration 90 nM)
Procedure, shortened: as §1

Row | Sequence | PBM binding z-score [1] | PBM binding z-score [2] | PBM binding z-score [3] | PBM binding z-score [4] | PBM binding z-score [5] | PBM binding z-score [6] | PBM binding z-score [7] | PBM binding z-score [8] | PBM binding z-score [9] | PBM binding z-score [10] | PBM binding z-score [11] | PBM binding z-score [12] | PBM binding z-score [13] | PBM binding z-score [14] | PBM binding z-score [15] | PBM binding z-score [16] | PBM binding z-score [17] | PBM binding z-score [18] | PBM binding z-score [19] | PBM binding z-score [20]
1 | CGTCAAAGTTAAAGGTAACGTAACAGAAAGCAGC | 0.0396 | 0.253 | -0.0511 | -0.0705 | 1.46 | 1.59 | 2.59 | 0.527 | 1.65 | 0.379 | 1.17 | 0.513 | 0.594 | 0.332 | 0.394 | 0.0362 | 0.981 | 0.438 | 1.02 | –
2 | TATACAGGATCAAAGGCCAGAGTACGAATGTCGA | 0.361 | 0.271 | -0.0452 | 0.483 | 1.33 | 2.37 | 3.11 | 1.85 | 2.92 | 0.256 | 1.03 | 0.156 | 0.991 | 1.27 | 0.0724 | 0.338 | 0.0923 | 0.389 | 0.997 | –
3 | GTACCAAGGTGAATAGGTCGTTGATGAGTAGGCG | 0.835 | 0.771 | -0.075 | -0.364 | 2.08 | 1.61 | 1.8 | 0.486 | 1.17 | 1.99 | 2.78 | 0.41 | 0.294 | 1.84 | 0.719 | -0.224 | 1.72 | 0.00144 | 1.94 | –
4 | CAAAATAGGTCAAGAGGTCAAAGTCCGCTTCCCG | 7.64 | 6.57 | 6.23 | 2.46 | 6.57 | 9.42 | 8.19 | 6.55 | 8.11 | 7.42 | 7.83 | 2.31 | 1.62 | 5.84 | 6.31 | 2.24 | 7.5 | 2.71 | 5.7 | –
5 | CTCGAAAGGGCGTGCTCAGGTGAGTATACCAAAC | 0.538 | 0.109 | -0.329 | -0.824 | 0.533 | -0.312 | 0.0309 | -0.439 | -0.22 | -0.316 | 0.335 | -0.537 | -0.0248 | -0.194 | -0.0546 | 0.0968 | 0.278 | -0.187 | 1.37 | –
6 | CCCAGTAGGTTACGAGGGGGCATTCAGTGCGAAT | 2.52 | 7.2 | 1.48 | – | – | 3.75 | 4.46 | 1.62 | 3.59 | 5.3 | 5.49 | – | – | 1.71 | 4.89 | 5.08 | 2.68 | 0.297 | 2.2 | 6.4
7 | ATATGTAGGTTACCGGGTCATTCAGTTTGCGCAT | 3.18 | 3.3 | 1.31 | 0.869 | 5.44 | 8.51 | 7.05 | 4.85 | 6.88 | 8.02 | 8.28 | 6.4 | 4.2 | 3.3 | 4.35 | 9.95 | 4.52 | 0.996 | 2.76 | –
8 | CCTAGTTGGTCAGGGGGTCACACACCGGATATGA | 4.51 | 4.01 | 1.32 | 7.75 | 5.36 | 5.04 | 5.76 | 2.89 | 4.92 | 1.2 | 4.57 | 2.8 | 4.19 | 3.05 | 5.01 | 1.49 | 5.48 | 1.61 | 3.74 | –
9 | CCTACTGGGCCATTCAGAGGTCACTGATCATATG | 1.98 | 3.26 | 4.37 | 0.018 | 3.77 | 2.57 | 3.18 | 0.819 | 2.14 | 4.42 | 4.67 | 0.462 | 0.235 | 1.87 | 3.96 | 0.772 | 4.08 | 0.335 | 3.37 | –
10 | ACTCGGAGGACAAAGGTAAGAGCTACGCCAGTGA | -0.107 | -0.113 | -0.383 | -0.762 | 1.12 | 2.52 | 3.87 | 1.74 | 3.83 | 0.286 | -0.0365 | -0.619 | -1.09 | 0.21 | -0.339 | -0.386 | -0.0753 | -0.128 | 1.17 | –
11 | TAGCCTCGGTCATTCAGGGGCCAGTATAGAAAGC | 1.19 | 1.14 | 0.485 | 0.157 | 0.242 | -0.061 | -0.248 | -0.569 | -0.514 | -0.712 | 0.476 | 0.246 | -0.322 | 0.0789 | -0.0122 | -0.574 | 0.667 | -0.375 | 2.68 | –
12 | ATCGAAAGGTCGTGAAGTGAGTATACAGAAAGGC | 4.52 | 3.75 | 0.493 | 0.774 | 4.76 | 3.21 | 3.51 | 1.42 | 2.63 | 0.0713 | 1.76 | 1.63 | 1.88 | 1.75 | 2.66 | 0.278 | 3.39 | 1.2 | 3.73 | –
13 | ATATGTAGGTTAGCTGGAGTCATTCAGACTAGGC | 0.00563 | 1.28 | -0.0336 | 0.0591 | 2.34 | 3 | 2.47 | 0.982 | 1.63 | 6.03 | 6.03 | 1.63 | 1.57 | 0.988 | 0.231 | -0.186 | 0.556 | 0.257 | 0.61 | –
14 | CCTACTGGGCCACTCAGAGGTCATTGATCATATG | 2.81 | 4.09 | 4.52 | 0.238 | 3.98 | 3.57 | 3.49 | 1.52 | 2.96 | 5.13 | 5.18 | -0.186 | -0.561 | 1.94 | 5.1 | 1.83 | 4.46 | 0.374 | 3.28 | –
